A number with no mark means an inactive call. Results filed as inconclusive are left out. Entries that show only a call come without a potency. Calls of active or inactive are those of the source. Unless noted, the call rests on the fitted dose curve; in most records, active means well fitted curve in the direction sought with a large enough effect; inconclusive means small, poorly fitted or top-dose-only effect, or another doubt; inactive means no such curve, though single readings can be large; an effect the other way counts as inactive or inconclusive. Residues, ends and D or L forms follow the SMILES beside them. *: point of attachment. Cbz = O=C(OCc1ccccc1)*
Assays:
[1] = biological target: Transient receptor potential cation channel subfamily V member 1 (Homo sapiens) (UniProt Q8NER1); assay: HTS Assay for Compounds that Act as Enhancers of the Vanilloid Receptor 1 (AID 488979)
Sequence of Transient receptor potential cation channel subfamily V member 1 (Homo sapiens) (Q8NER1 whole entry, looked up): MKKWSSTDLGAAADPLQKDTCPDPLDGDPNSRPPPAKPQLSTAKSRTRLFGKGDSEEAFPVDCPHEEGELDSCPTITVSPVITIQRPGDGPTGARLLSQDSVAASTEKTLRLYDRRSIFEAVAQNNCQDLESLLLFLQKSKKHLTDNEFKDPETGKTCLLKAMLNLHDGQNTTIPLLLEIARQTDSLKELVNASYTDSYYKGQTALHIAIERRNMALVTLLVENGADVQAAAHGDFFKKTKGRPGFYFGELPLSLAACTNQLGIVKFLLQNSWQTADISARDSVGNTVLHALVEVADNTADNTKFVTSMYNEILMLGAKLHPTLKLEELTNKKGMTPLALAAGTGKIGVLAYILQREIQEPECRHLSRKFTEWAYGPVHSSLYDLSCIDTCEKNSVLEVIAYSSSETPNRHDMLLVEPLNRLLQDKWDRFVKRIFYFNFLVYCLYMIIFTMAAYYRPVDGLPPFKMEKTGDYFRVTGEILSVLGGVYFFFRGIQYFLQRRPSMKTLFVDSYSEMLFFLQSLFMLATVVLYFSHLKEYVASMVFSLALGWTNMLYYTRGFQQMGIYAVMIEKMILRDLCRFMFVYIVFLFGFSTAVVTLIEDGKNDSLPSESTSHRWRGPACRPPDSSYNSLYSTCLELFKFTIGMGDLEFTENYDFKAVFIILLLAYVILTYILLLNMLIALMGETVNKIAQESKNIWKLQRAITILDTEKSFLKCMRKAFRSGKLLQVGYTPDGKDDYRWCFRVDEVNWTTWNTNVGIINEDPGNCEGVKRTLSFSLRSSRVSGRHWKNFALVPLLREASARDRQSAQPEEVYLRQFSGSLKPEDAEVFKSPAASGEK
In short: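 TRPV1 cells loaded with Fluo-8 calcium dye; compound added and Ca2+ signal (ex 480/em 520 nm) followed 3 min, then capsaicin at EC20 added and read 2 more min to detect enhancement.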

[2] = biological target: Thyrotropin receptor (Homo sapiens) (UniProt P16473); assay: qHTS Assay for Antagonists of the Thyroid Stimulating Hormone Receptor (AID 488980); further: series mostly up to about 58 µM
Sequence of Thyrotropin receptor (Homo sapiens) (P16473 whole entry, looked up): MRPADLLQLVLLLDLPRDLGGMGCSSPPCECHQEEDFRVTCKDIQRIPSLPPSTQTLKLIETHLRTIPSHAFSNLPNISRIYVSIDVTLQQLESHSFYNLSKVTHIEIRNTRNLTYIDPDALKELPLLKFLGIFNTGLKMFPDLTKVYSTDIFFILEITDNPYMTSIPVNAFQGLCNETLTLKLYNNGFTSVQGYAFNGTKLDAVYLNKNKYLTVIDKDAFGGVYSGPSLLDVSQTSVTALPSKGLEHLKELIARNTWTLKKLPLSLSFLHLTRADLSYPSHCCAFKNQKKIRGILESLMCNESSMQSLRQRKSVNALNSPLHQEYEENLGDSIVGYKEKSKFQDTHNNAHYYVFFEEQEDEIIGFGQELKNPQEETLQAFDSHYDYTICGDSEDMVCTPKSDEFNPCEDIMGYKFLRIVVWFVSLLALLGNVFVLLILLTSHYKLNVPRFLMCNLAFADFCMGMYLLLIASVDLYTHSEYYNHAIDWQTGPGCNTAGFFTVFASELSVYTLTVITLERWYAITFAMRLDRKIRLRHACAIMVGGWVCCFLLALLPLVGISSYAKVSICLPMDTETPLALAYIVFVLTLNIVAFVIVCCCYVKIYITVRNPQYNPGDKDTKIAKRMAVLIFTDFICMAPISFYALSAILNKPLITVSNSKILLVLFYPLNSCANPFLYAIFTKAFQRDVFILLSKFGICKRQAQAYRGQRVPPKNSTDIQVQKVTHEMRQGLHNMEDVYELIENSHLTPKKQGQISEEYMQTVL
In short: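 TSHR-HEK293 cells; 70 uM RO 20-1724 PDE inhibitor; compound + EC80 TSH (4 nM final); anti-cAMP cryptate antibody/cAMP-d2 in lysis buffer, 30 min RT; HTRF 665/620 nm read.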

[3] = biological target: D(1A) dopamine receptor (Homo sapiens) (UniProt P21728); assay: HTS Assay for Allosteric Agonists of the Human D1 Dopamine Receptor: Primary Screen for Agonists (AID 488981)
Sequence of D(1A) dopamine receptor (Homo sapiens) (P21728 whole entry, looked up): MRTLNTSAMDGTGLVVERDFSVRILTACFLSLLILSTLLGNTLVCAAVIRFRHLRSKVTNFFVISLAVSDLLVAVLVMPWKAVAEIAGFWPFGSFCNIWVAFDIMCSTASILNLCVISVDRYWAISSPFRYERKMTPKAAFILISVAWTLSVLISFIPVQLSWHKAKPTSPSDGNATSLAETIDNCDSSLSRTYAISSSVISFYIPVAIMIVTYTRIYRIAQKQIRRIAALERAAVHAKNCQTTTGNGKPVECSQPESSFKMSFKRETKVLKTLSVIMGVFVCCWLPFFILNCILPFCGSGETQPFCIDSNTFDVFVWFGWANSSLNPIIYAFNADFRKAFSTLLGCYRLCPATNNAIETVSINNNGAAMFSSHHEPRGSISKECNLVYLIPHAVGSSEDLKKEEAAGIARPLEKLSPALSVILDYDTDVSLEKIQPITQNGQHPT
In short: (§1)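 Tetracycline-induced HEK293 Trex D1 cells with forced coupling to calcium, loaded with no-wash calcium dye; kinetic fluorescence read 180 s after compound addition for agonism, then a further 180 s after an EC20 dopamine challenge for potentiation.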

[4] = biological target: D(1A) dopamine receptor (Homo sapiens) (UniProt P21728); assay: HTS Assay for Allosteric Agonists of the Human D1 Dopamine Receptor: Primary Screen for Potentiators (AID 488982); further: potency means the concentration at half of the fitted maximal effect
In short: as §1

[5] = biological target: D(1A) dopamine receptor (Homo sapiens) (UniProt P21728); assay: HTS Assay for Allosteric Agonists of the Human D1 Dopamine Receptor: Primary Screen for Antagonists (AID 488983);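 further: calcium flux response to an EC80 dopamine challenge measured with no-wash dye; nearly all actives have a fitted effect of over 65% in size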; further: potency means the concentration at half of the fitted maximal effect
In short: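 Tetracycline-induced HEK293 T-REx D1 line, force-coupled to calcium flux, read with no-wash calcium dye. Compound added after 10 s baseline, read 180 s for agonism, then EC80 dopamine added and read a further 180 s.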

[6] = Validation screen for small molecules that induce genotoxicity in human embryonic kidney (HEK293T) cells expressing luciferase-tagged ELG1 (AID 493106); further: potency means the concentration at half of the fitted maximal effect
In short: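 HEK293T cells expressing luciferase-tagged ELG1, 2,000 cells/well, exposed to compound 16 hr at 37 °C, 5% CO2. Luciferase read after ONE-Glo, 30 min at room temperature; increased signal indicates genetic stress.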

[7] = biological target: ATPase family AAA domain-containing protein 5 (Homo sapiens) (UniProt Q96QE3); assay: Validation screen for small molecules that inhibit ELG1-dependent DNA repair in human embryonic kidney (HEK293T) cells expressing luciferase-tagged ELG1 (AID 493107); further: nearly all actives have a fitted effect of over 70% in size; further: potency means the concentration at half of the fitted maximal effect
Sequence of ATPase family AAA domain-containing protein 5 (Homo sapiens) (Q96QE3 whole entry, looked up, the tested form may be a part): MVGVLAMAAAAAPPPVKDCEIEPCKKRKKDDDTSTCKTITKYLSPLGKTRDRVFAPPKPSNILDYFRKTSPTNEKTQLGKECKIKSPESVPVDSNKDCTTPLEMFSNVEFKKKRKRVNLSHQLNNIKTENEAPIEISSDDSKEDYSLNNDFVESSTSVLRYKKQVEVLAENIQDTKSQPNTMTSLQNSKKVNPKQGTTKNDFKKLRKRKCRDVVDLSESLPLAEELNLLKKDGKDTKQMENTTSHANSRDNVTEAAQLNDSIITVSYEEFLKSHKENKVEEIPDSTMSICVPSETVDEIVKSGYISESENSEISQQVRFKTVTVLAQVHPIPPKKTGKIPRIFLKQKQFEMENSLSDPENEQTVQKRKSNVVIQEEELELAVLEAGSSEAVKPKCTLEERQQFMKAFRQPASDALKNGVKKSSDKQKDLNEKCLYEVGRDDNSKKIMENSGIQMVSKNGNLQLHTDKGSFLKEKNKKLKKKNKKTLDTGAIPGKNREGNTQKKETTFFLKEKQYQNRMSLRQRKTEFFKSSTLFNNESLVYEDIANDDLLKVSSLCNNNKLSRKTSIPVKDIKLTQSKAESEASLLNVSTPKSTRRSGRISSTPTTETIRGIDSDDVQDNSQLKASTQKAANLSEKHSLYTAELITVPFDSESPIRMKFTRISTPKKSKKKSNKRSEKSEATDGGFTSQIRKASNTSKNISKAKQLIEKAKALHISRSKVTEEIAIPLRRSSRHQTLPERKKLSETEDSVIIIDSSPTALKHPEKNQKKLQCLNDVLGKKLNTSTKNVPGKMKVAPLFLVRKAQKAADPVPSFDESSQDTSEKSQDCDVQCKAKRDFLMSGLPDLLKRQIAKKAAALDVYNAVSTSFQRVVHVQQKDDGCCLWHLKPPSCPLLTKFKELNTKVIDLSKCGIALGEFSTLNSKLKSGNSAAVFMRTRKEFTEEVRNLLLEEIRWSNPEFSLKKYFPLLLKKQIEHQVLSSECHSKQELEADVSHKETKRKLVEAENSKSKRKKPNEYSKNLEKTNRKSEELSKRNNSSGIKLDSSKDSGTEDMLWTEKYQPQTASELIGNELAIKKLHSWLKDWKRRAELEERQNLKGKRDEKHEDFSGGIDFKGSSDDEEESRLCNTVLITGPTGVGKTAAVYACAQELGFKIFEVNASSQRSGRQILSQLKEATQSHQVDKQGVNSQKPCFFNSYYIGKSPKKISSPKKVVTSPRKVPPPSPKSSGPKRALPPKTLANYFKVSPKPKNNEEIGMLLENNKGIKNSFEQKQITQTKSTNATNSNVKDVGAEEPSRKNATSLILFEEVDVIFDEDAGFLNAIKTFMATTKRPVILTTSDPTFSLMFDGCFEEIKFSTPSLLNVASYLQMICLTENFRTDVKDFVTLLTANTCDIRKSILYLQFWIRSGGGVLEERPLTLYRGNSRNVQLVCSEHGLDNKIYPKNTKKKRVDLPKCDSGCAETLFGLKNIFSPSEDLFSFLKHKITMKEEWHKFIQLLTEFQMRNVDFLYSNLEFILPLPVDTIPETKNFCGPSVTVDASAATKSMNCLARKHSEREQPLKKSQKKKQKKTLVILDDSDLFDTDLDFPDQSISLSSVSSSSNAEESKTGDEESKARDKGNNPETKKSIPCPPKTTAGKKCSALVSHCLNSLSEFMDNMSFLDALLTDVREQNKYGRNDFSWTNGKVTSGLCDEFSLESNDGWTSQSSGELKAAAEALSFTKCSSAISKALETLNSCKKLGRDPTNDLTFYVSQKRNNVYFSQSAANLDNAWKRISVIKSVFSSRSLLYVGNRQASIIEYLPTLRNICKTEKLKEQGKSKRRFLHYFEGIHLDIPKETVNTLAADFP
In short: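 HEK293T cells expressing luciferase-tagged ELG1, 2,000 per well, treated with 5-fluorouridine plus compound for 16 h at 37 C. ONE-Glo luminescence after 30 min at room temperature reports ELG1 reporter level.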

[8] = biological target: Thyrotropin-releasing hormone receptor (Homo sapiens) (UniProt P34981); assay: qHTS for Small Molecule Agonists and Allosteric Enhancers of Human TRH Receptor: Validation Screen for Agonists (AID 493127;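 active means calcium activation more than 3 SD above the typical response in the agonist read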); conditions: TRH receptor agonist cell assay; at 2 µM; hits give high values
Sequence of Thyrotropin-releasing hormone receptor (Homo sapiens) (P34981 whole entry, looked up): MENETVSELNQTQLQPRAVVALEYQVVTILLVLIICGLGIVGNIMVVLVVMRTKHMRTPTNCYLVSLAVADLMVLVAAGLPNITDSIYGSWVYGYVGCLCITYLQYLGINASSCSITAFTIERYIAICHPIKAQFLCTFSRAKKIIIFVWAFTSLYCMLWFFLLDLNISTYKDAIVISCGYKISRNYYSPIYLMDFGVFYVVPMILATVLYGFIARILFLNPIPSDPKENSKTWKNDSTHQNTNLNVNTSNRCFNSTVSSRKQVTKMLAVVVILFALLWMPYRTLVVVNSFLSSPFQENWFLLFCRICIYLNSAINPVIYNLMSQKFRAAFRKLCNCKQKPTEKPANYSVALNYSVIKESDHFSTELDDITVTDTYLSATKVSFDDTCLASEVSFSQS
In short: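 TRHR cells loaded with fluo-8 calcium dye; FDSS kinetic fluorescence (Ex 480/Em 530) read at 1 s/cycle after 23 nL compound addition. Agonist-mode calcium response recorded before the 10 nM TRH (EC20) addition.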

| SMILES | outcome [1] | outcome [2] | Potency [3] | Potency [4] | Potency [5] | Potency [6] | Potency [7] | activation [8] |
| --- | --- | --- | --- | --- | --- | --- | --- | --- |
| N[C@@H](Cc1c[nH]c2ccccc12)C(=O)O | inactive | inactive | inactive | inactive | inactive | inactive | inactive | -0.125% |
| COc1ccc2c(c1)CCC1C2CC[C@@]2(C)C1CC[C@@H]2NCCCCCCN1C(=O)C=CC1=O (stereo partly specified) | inactive | inactive | inactive | inactive | inactive | inactive | inactive | 0.25% |
| CCCCCCCCCCCCCCC[C@H](O)[C@H](N)CO | inactive | inactive | inactive | inactive | inactive | inactive | inactive | 1.44% |
| CCCC[C@@]1(C2CCCC2)Cc2cc(OCC(=O)O)c(Cl)c(Cl)c2C1=O | inactive | inactive | inactive | inactive | inactive | inactive | inactive | 1.19% |
| CC[C@H](NC(=O)c1c(C)c(-c2ccccc2)nc2ccccc12)c1ccccc1 | inactive | inactive | inactive | inactive | inactive | inactive | inactive | -8.62% |
| O=c1onc2n1-c1cc(Br)ccc1OC2 | inactive | inactive | inactive | inactive | inactive | inactive | inactive | 1.75% |
| CC(C)C[C@H](NC(=O)[C@H](O)[C@H](N)Cc1ccccc1)C(=O)O | inactive | inactive | inactive | inactive | inactive | inactive | inactive | -0.0625% |
| O=[N+]([O-])c1cccc2cn[nH]c12 | inactive | inactive | inactive | inactive | inactive | inactive | inactive | 0.5% |
| O=C(O)c1cc(=O)cc(C(=O)O)[nH]1 | inactive | inactive | inactive | inactive | inactive | inactive | inactive | 0.75% |
| CC(C)[C@H](NC(=O)OCc1ccccc1)C(=O)N[C@H](C=O)Cc1ccccc1 (Cbz-Val-Phe-aldehyde) | inactive | inactive | inactive | 2.06 µM (active) | inactive | inactive | inactive | 0.25% |
| Cn1cc(C(=O)OCC2CCN(CCNS(C)(=O)=O)CC2)c2ccccc21 | inactive | inactive | inactive | inactive | inactive | inactive | inactive | 0.688% |
| c1ccc2c(c1)CC(N1CCN(c3cccc4c3OCCO4)CC1)C2 | inactive | inactive | inactive | inactive | inactive | inactive | inactive | -3.75% |
| NC(N)=N[C@@H](CCC(=O)O)C(=O)O | inactive | inactive | inactive | inactive | inactive | inactive | inactive | 0.0625% |
| NC(=O)CC[C@H](N)C(=O)O | inactive | inactive | inactive | inactive | inactive | inactive | inactive | -0.625% |
| Cc1ccccc1/C=C/C1=NCCN1 | inactive | inactive | inactive | inactive | 12.6 µM (active) | inactive | inactive | 0.5% |
| CCCCCC(O)CCCC(=O)O (stereo unspecified) | inactive | inactive | inactive | inactive | inactive | inactive | inactive | -0.375% |
| Clc1nccc2c1ccc1ccccc12 | inactive | inactive | inactive | inactive | inactive | inactive | inactive | -6.94% |
| NCCCCN | inactive | inactive | inactive | inactive | inactive | inactive | inactive | 1.31% |
| NCC(O)C1CCCCCCC1 (stereo unspecified) | inactive | inactive | inactive | inactive | inactive | inactive | inactive | 1% |
| COC(=O)C1=C(C)NC(C)=C([N+](=O)[O-])C1c1ccccc1C(F)(F)F (stereo unspecified) | inactive | inactive | inactive | inactive | inactive | inactive | inactive | -3.94% |
| CNCCNS(=O)(=O)c1cccc2cnccc12 | inactive | inactive | inactive | inactive | inactive | inactive | 9.2 µM (active) | 1.44% |
| CC(=O)NCCc1c[nH]c2ccc(O)cc12 | inactive | inactive | inactive | inactive | inactive | inactive | inactive | 1.31% |
| O=C(O)C1CCNCC1 | inactive | inactive | inactive | inactive | inactive | inactive | inactive | -0.188% |
| O=C(O)c1cc2cc(F)ccc2[nH]1 | inactive | inactive | inactive | inactive | inactive | inactive |  | -2.56% |
| CC(C)(C)NCC(O)COc1cccc2[nH]c(=O)[nH]c12 (stereo unspecified) | inactive | inactive | inactive | inactive | inactive | inactive |  | 1.12% |
| CN1CCC2(CCN3CCc4c(oc5ccccc45)C3C2)N(C)C1=O (stereo unspecified) | inactive | inactive | inactive | inactive | 10 µM (active) | inactive | inactive | 0.25% |
| C#CCn1c(=O)c2c(ncn2C)n(C)c1=O | inactive | inactive | inactive | inactive | inactive | inactive |  | 0.938% |
| Nc1ncnc2c1ncn2C1CCCC1 | inactive | inactive | inactive | inactive | inactive |  | inactive | 1.12% |

| SMILES | outcome [1] | outcome [2] | Potency [3] | Potency [4] | Potency [5] | Potency [6] | Potency [7] | activation [8] |
| --- | --- | --- | --- | --- | --- | --- | --- | --- |
| O=c1[nH]c2cc(Cl)ccc2c(O)c1-c1ccc(Oc2ccccc2)cc1 | inactive | inactive | inactive | inactive | inactive | inactive |  | 0.5% |
| O=c1cc(-c2ccccc2)[nH]c2nc(Cl)ccc12 | inactive | inactive | inactive | inactive | inactive | inactive |  | -0.438% |
| Nc1ccc(CCNc2ncnc3c2ncn3C2OC(CO)C(O)C2O)cc1 (stereo unspecified) | inactive | inactive | inactive | inactive | inactive |  | inactive | 1.06% |
| S=C(S)N1CCCC1 | inactive | inactive | inactive | inactive | inactive |  | inactive | -0.188% |
| Cn1ccnc1 | inactive | inactive | inactive | inactive | inactive | inactive | inactive | 1.38% |
| N=C(N)SCCc1cnc[nH]1 | inactive | inactive | inactive | inactive | inactive | inactive |  | -0.375% |
| COC(=O)C(N)Cc1ccc(Cl)cc1 (stereo unspecified) | inactive | inactive | inactive | inactive | inactive | inactive |  | -2.56% |
| O=C(O)CCC(=O)N1CCCC1C(=O)O (stereo unspecified) | inactive | inactive | inactive | inactive | inactive | inactive |  | -0.312% |
| Nc1ncnc2c1ncn2C1CCCO1 (stereo unspecified) | inactive | inactive | inactive | inactive | inactive | inactive | inactive | -0.25% |
| c1ccc(CN2CCC3(CCCc4ccccc43)CC2)cc1 | inactive | inactive | inactive | inactive | inactive | inactive |  | -8.25% |
| CC(=O)/C(C)=N/O | inactive | inactive | inactive | inactive | inactive | inactive |  | 0.0625% |
| CC(N)(C(=O)O)c1ccc(C(=O)O)cc1 (stereo unspecified) | inactive | inactive | inactive | inactive | inactive | inactive |  | 1.12% |
| CN[C@H](CC(=O)O)C(=O)O | inactive | inactive | inactive | inactive | inactive | inactive |  | 1% |
| NCCC1CCCC(CCN)N1 (stereo unspecified) | inactive | inactive | inactive | inactive | inactive | inactive |  | 1.19% |
| N[C@@H](Cc1ccc(F)cc1)C(=O)O | inactive | inactive | inactive | inactive | inactive | inactive |  | 0.125% |
| O=C1Cc2c([nH]c3ccc(Br)cc23)-c2ccccc2N1 | inactive | inactive | inactive | inactive | inactive | 0.411 µM (active) |  | 9.25% |
| CCCC(=O)NCCc1c2n(c3ccc(OC)cc13)CCCc1ccccc1-2 | inactive | inactive | inactive | inactive | inactive | inactive |  | -9.25% |
| O=C(O)/C(=C/c1c(C(=O)O)[nH]c2cc(Cl)cc(Cl)c12)c1ccccc1 | inactive | inactive | inactive | inactive | inactive | inactive |  | 1.12% |
| CCCCS(=N)(=O)CC[C@H](N)C(=O)O (stereo partly specified) | inactive | inactive | inactive | inactive | inactive | inactive |  | -2.62% |
| O=c1[nH]c(=O)c2nc3ccccc3nc2[nH]1 | inactive | inactive | inactive | inactive | inactive | inactive |  | 3.81% |
| O=c1[nH]ccc2c(O)cccc12 | inactive | inactive | inactive | inactive | inactive | inactive | inactive | 1.12% |
| NC1C=CC=C(C(=O)O)C1 (stereo unspecified) | inactive | inactive | inactive | inactive | inactive |  |  | -0.125% |
| CCn1c(=O)[nH]c2cc(Cl)c(Cl)cc21 | inactive | inactive | inactive | inactive | inactive |  |  | 1.69% |
| O=c1ccc2c(OCCCCc3ccccc3)c3ccoc3cc2o1 | inactive | inactive | inactive | inactive | inactive | inactive |  | -9.69% |
| O=C(O)C1=CC(=C(c2ccc(O)c(C(=O)O)c2)c2ccc(O)c(C(=O)O)c2)C=CC1=O | inactive | inactive | inactive | inactive | inactive | inactive |  | 1% |
| CC(N)=O | inactive | inactive | inactive | inactive | inactive | inactive | inactive | 0.25% |
| COC(=O)[C@H](NC(=O)c1cc(-c2ccccc2)nc2ccccc12)c1ccccc1 | inactive | inactive | inactive | inactive | inactive | inactive |  | -5.81% |
